In the library only some 2% were active in any assay of this set; here they are far more common.
GalR3 antag – GalR3 antagonists in HEK293 cells, primary screen, cell-based, fluorescence readout | inhibition, % at 3 µM | Galanin receptor type 3 (Homo sapiens), O60755 | HEK293 GalR3-CNG cAMP membrane potential fluorescence; galR3 body fused to GalR1 C-terminus | hit rate 0.44% among 360,000 | AID 651719, 2012;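 active = inhibition above the screen-wide average plus 3 SD, cut at about 13% in these data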;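 note: forskolin and galanin both at EC90 stimulate the cells; cAMP rise reported by CNG channel membrane potential dye signal; 0% = forskolin plus galanin with DMSO and 100% = forskolin alone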
Target sequence (O60755 1-299 limits assumed): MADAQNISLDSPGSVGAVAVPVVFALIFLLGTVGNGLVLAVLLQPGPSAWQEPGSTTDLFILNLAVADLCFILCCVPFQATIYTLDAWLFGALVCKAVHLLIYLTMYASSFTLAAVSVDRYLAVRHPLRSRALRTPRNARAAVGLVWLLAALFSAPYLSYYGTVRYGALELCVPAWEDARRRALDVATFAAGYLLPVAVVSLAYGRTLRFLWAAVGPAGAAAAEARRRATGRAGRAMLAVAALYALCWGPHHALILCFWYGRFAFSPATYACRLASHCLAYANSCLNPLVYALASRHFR
697 NFkB inh – inhibitors of PMA/ionomycin-induced NF-kB reporter, 697 cells, primary screen, B-cell NF-kB inhibitor project, cell-based, luminescence, uHTS | inhibition, % at 4 µM | hit rate 0.33% among 330,000 | 697 B-cell NF-kB luciferase reporter, 16 h; in the data active = inhibition above about 35%
Gli-Sufu block – Gli-Sufu pathway antagonists, primary screen, luciferase luminescence, Sufu-KO-LIGHT cells, uHTS | Sufu-KO-LIGHT fibroblasts, Gli luciferase reporter luminescence | inhibition, % at 5 µM | hit rate 0.74% among 340,000 | AID 588413, 2011;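 active = inhibition above about 55%, limit read from the data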;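 note: 0% = DMSO-treated cells and 100% = wells with medium but no cells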
NR2F2 inh – NR2F2 transcriptional activity inhibitors, primary screen, cell-based, luciferase reporter, HEK293T, luminescence | COUP transcription factor 2 (Homo sapiens), P24468 | HEK293T NGFI-A luciferase reporter | inhibition, % at 8.6 µM | hit rate 0.7% among 370,000 | AID 686940, 2013;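 active = inhibition above a per-plate cutoff, mean inhibition of test wells between control levels plus 3 SD, cut at about 38% in these data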;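 note: cells cotransfected with COUP-TFII expression vector driving the NGFI-A reporter; 0% = median of COUP-TF2 test wells and 100% = reporter-only cells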
Jurkat NFkB inh – inhibitors of induced NF-kB luciferase reporter, primary screen, TCR NF-kB activation inhibitor project, cell-based, luminescence, uHTS. Jurkat, PMA/ionomycin-induced NF-kB luciferase reporter. inhibition, % at 4 µM. hit rate 0.53% among 330,000. AID 435003, 2010; in the data active = inhibition above about 50%
Gli-Sufu confirm – Gli-SUFU pathway antagonists, confirmation, single concentration, luciferase luminescence, Sufu-KO-LIGHT cells. shares compounds with Gli-Sufu block. Gli luciferase reporter. inhibition, % at 5 µM. hit rate 40% among 2,500;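 active = mean inhibition at 5 µM reaching about 45%, limit read from the data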;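 note: plate controls were DMSO-treated cells for no effect and wells lacking cells for full effect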
Gli cytotox – cytotoxicity in Sufu-KO-LIGHT cells, confirmation, cytotoxicity control for Gli-SUFU antagonist project, cell-based, ATP luminescence, single concentration. shares compounds with Gli-Sufu block. cytotoxicity, % at 5 µM. AID 651994, 2013. hit rate 32% among 2,500;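 active = mean cytotoxicity at 5 µM above about 25%, limit read from the data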;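 note: cells exposed to compound overnight for roughly 16 to 18 hours; plate controls were DMSO wells with cells for no effect and medium without cells for full effect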
Wnt3a cs – Wnt3a reporter signal inhibition, confirmation, counter-screen for Gli-SUFU antagonist project, Wnt-LIGHT cells, luminescence, single concentration; shares compounds with Gli-Sufu block; Wnt3a-driven luciferase reporter; inhibition, % at 6.25 µM; hit rate 20% among 2,500;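 active = mean inhibition above about 25%, limit read from the data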
GalR3 antag conf – GalR3 antagonist hit confirmation, cell-based, fluorescence, triplicate. shares compounds with GalR3 antag. HEK293 GalR3 CNG cAMP biosensor, membrane potential fluorescence; galR3 fused to GalR1 carboxy tail; challenged with forskolin and galanin at EC90. inhibition, % at 3 µM. hit rate 59% among 1,600. AID 652245, 2013;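 active = inhibition above the primary screen's cutoff, the mean inhibition of all screened compounds plus 3 SD, cut at about 13% in these data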;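 note: 0% = forskolin plus galanin and 100% = forskolin alone with DMSO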
HEK-CNG parental – nonspecific cAMP agonists in parental HEK-CNG cells, counter-screen for GalR3 antagonist project, cell-based, fluorescence, high throughput; shares compounds with GalR3 antag; HEK293-CNG parental cells, cAMP membrane potential fluorescence; normalised: DMSO wells 0%, forskolin wells 100%; activation, % at 3 µM; hit rate 10% among 1,600; AID 652268, 2013; in the data active = activation above about 1.3%
Gal4-VP16 ctr – Gal4-VP16 luciferase reporter inhibitors, counter-screen for COUP-TFII antagonist project, cell-based, luminescence, HEK293; shares compounds with NR2F2 inh; inhibition, % at 8.5 µM; hit rate 25% among 2,500; AID 687007, 2013; in the data active = inhibition above about 13%
COUP-TFII conf – NR2F2 transcriptional activity inhibitors, confirmation, cell-based, luciferase reporter, HEK293, triplicate | shares compounds with NR2F2 inh | HEK293 NGFI-A luciferase reporter, luminescence | inhibition, % at 8.5 µM | hit rate 45% among 2,500;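 active = mean inhibition over three repeats above a set limit taken from the earlier primary screen, cut at about 38% in these data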;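 note: 100% = cells given the luciferase reporter alone without the COUP-TF2 vector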
An asterisk follows results filed as active; · = no result shown.

SMILES	GalR3 antag	697 NFkB inh	Gli-Sufu block	NR2F2 inh	Jurkat NFkB inh	Gli-Sufu confirm	Gli cytotox	Wnt3a cs	GalR3 antag conf	HEK-CNG parental	Gal4-VP16 ctr	COUP-TFII conf
O=C(Cn1ccc2cc(S(=O)(=O)N3CCCC3)ccc21)NCCc1ccccc1	-7.3	0.2	57.0*	11.0	11.7	26.1	5.6	-17.4	·	·	·	·
C=CCn1c(O)c(N=NC(=S)Nc2ccccc2F)c2cc(S(=O)(=O)N3CCOCC3)ccc21	-1.6	-16.9	63.7*	48.6*	12.2	56.0*	29.2*	-22.9	·	·	-1.5	28.1
CC(C)(C)OC(=O)NCCCCCNC(=O)c1nc[nH]c1C(=O)NCCCCCNC(=O)OC(C)(C)C	-5.6	-39.1	55.4*	55.0*	-9.7	29.7	2.1	-25.6	·	·	1.9	33.3
Cc1nnc(SC(C)C(=O)Nc2ncc(Cl)cc2Cl)n1Cc1ccccc1 (stereo not given)	-2.5	12.1	1.8	14.0	10.8	·	·	·	·	·	·	·
CCOc1ccccc1NC(=O)c1nc[nH]c1C(=O)Nc1ccccc1OCC	·	-29.7	4.6	·	28.3	·	·	·	·	·	·	·
COc1ccccc1-c1c(-c2ccc(O)cc2O)n[nH]c1C(F)(F)F	-0.8	-48.1	50.5	34.4	34.0	62.9*	23.6	31.1*	·	·	·	·
Cc1ccc(C#CC[N+]2(CC#Cc3ccc(C)cc3)CCCCC2)cc1	-2.9	19.0	87.8*	44.8*	29.2	88.8*	39.1*	-6.6	·	·	13.1*	35.6
O=C(Nc1cccc(-c2ccc(N3CCCCC3)nn2)c1)C(F)(F)F	-6.4	-114.5	19.5	19.9	-48.3	·	·	·	·	·	·	·
CCC(NC(=O)c1ccccc1NC(=O)C(C)(C)C)C(=O)N1CC(C)OC(C)C1 (stereo not given)	2.5	-3.9	1.6	5.8	-2.0	·	·	·	·	·	·	·
Cc1ccc(NC(=O)c2cc3c(s2)CCCC3)cc1	2.3	-146.3	-83.5	-39.9	-143.6	·	·	·	·	·	·	·
CCc1csc(N2[C@H](CN(CCOC)S(=O)(=O)c3ccccc3[N+](=O)[O-])[C@H](c3ccccc3)[C@@H]2CO)n1	·	·	·	-4.9	·	·	·	·	·	·	·	·
COc1ccc(/C=C2\SC(=S)N(CCCC(=O)N3CCCCC3CCO)C2=O)cc1 (stereo not given)	-7.2	3.3	65.7*	54.3*	3.5	24.7	13.3	16.8	·	·	42.3*	30.0
O=C(/C=C/NNC(=O)c1ccccc1)c1ccccc1	-3.0	-29.1	11.7	-21.5	-14.2	·	·	·	·	·	·	·
COc1ccc(OCC(=O)Nc2ccccc2N2CCN(C)CC2)cc1	-6.3	-3.2	0.8	-0.8	-5.9	·	·	·	·	·	·	·

Screening data from PubChem.
